The source of these data is PubChem BioAssay AID2685 (National Center for Advancing Translational Sciences (NCATS), 2010).

Each structure is given as a SMILES string. Hit rate of the full screen: of about 320,000 compounds, about 2,100 (0.66%) were called active. Not shown: some 53% with an inconclusive outcome. Calls come from the whole dose curve; as a rule, active = well fitted inhibition curve with a large enough effect in the signal ratio, with a control signal flat (not every such curve was filed as active); inconclusive = small, poorly fitted or top-dose-only effect, or effect the other way, or a change in a side signal; inactive = flat fitted curve, though single readings scatter; the % refers to the signal ratio. Shown is part of a subset that was picked to be rich in actives.
Potency is the fitted concentration of half-maximal effect.

The experiment in a line: qHTS Assay for Lipid Storage Modulators in Drosophila S3 Cells.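 For cell number change: cells counted by Cell Tracker Red CMTPX staining in the red channel.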 For lipid storage change, negative = inhibition: % is set by controls: 0 for no effect and ±100 for the full control effect. The conditions noted are these: BODIPY lipid droplet fluorescence, 18-24 h, cells fed with added oleic acid; cell number change: measured here: cell count max response; series mostly up to 46.1 µM; lipid storage change, negative = inhibition: at the top concentration. Put shortly:
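Laser-scanning cytometry quantifies lipid droplet accumulation (500–530 nm total intensity; droplet/cell object ratio) in oleic acid-fed (400 uM added) Drosophila S3 cells treated with a concentration series. 20 uM Triacsin C defined 100% inhibition.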
On to `CC(=O)Nc1ccc(S(=O)(=O)Oc2cccc(N3C(=O)C4CCCCC4C3=O)c2)cc1` (stereo unspecified), for which the call was inactive and the cell number change stood at 5.92%.

For `COc1ccc(/C=C/c2nc(-c3ccccc3)cc(=O)[nH]2)cc1`, the “lipid storage change, negative = inhibition” value was -10.7% (inactive) and the cell number change was -10.9%.

Consider `COc1cc(CC(=O)NCc2ccco2)cc(OC)c1OC`, for which the outcome was inactive.

For `Cc1ccc(NC(=O)CNC(=O)c2ccc(Br)o2)nc1`, the “lipid storage change, negative = inhibition” value was -5.59% (inactive).

Take `Cc1ccc(C(c2sc3ncnn3c2O)N2CC(C)CC(C)C2)cc1` (stereo unspecified): the “lipid storage change, negative = inhibition” value was -14% (inactive) and the cell number change was -0.62%.

`CCOc1ncccc1C(=O)OCC(=O)N1CC(=O)Nc2ccccc21`: the result was inactive.

For `CCCc1cc(=O)oc2cc(C)cc(OCC(=O)NCc3ccccn3)c12`, the Potency is 11.6 µM (active) and the cell number change was 6.85%.

Turning to `O=C(CSc1nnnn1C1CCCCC1)Nc1ccc(F)cc1`, the “lipid storage change, negative = inhibition” value is 0.247% (inactive) and the cell number change came to -9.49%.

For `COc1ccccc1NC(=S)NC1CCCCC1`, the “lipid storage change, negative = inhibition” value was -1.18% (inactive) and the cell number change was 22.1%.

Take `Cc1nn(C)c(Cl)c1CN1CCN(CCC(C)C)C(CCO)C1` (stereo unspecified): the call was inactive and the cell number change was 11.3%.

Take `COC(=O)c1c(NC(=O)CC2SC(N)=NC2=O)sc2c1CCCC2` (stereo unspecified): the molecule was called inactive.

On to `CCOC(=O)N1CCC(NC(=O)c2ccc(CO)c(C(=O)NC3CCN(C(=O)OCC)CC3)c2)CC1`, for which the “lipid storage change, negative = inhibition” value was 5.33% (inactive).

Take `CC(C)Oc1cccc(C(=O)C2CCCN(C(=O)c3csnn3)C2)c1` (stereo unspecified): the “lipid storage change, negative = inhibition” value was -2.76% (inactive) and the cell number change is 3.1%.

In the case of `Cc1ccc(C2CC(C(F)F)n3ncc(C(=O)Nc4c(C)nn(Cc5c(F)cccc5Cl)c4C)c3N2)cc1` (stereo unspecified), the “lipid storage change, negative = inhibition” value is 0.101% (inactive) and the cell number change came to 11%.

In the case of `Nc1cc([N+](=O)[O-])ccc1O`, the Potency was 9.2 µM (active) and the cell number change is -17.1%.

As for `CCC(C(=O)NC1CCCC1)N(Cc1ccccc1Cl)C(=O)c1snc(C(N)=O)c1N` (stereo unspecified), the Potency is 0.58 µM (active) and the cell number change is -3.04%.

`CCOc1ccc(N(CC(=O)NCCOc2ccc(C)cc2)S(=O)(=O)c2ccccc2)cc1`: the “lipid storage change, negative = inhibition” value was 2.62% (inactive) and the cell number change was 23.7%.

For the molecule `COCC(=O)Nc1nnc(COc2ccc(Cl)cc2)s1`, the “lipid storage change, negative = inhibition” value was 1.56% (inactive) and the cell number change was -17.4%.

For `CCC(=O)Nc1cccc(NC(=O)c2cccc([N+](=O)[O-])c2)c1`, the molecule was called inactive and the cell number change came out at 5.3%.

Regarding `Cc1ccc(S(=O)(=O)NNC(=O)C2CCCCC2)cc1`, the Potency is 0.651 µM (active) and the cell number change was 6.31%.

For the molecule `Cc1nn(CC(=O)NC(C)C)c(C)c1[N+](=O)[O-]`, the “lipid storage change, negative = inhibition” value was 24.3% (inactive) and the cell number change was 17.1%.

As to `Cn1nnnc1SCC(=O)Nc1ccc(Cl)c(S(=O)(=O)N2CCOCC2)c1`, the “lipid storage change, negative = inhibition” value is -1.86% (inactive) and the cell number change came to 21.3%.

As to `CC(=O)COc1ccc2c(-c3ccccc3)cc(=O)oc2c1C`, the “lipid storage change, negative = inhibition” value was 10.7% (inactive) and the cell number change turned out to be -1.68%.

In the case of `COC(C[C@H](O)[C@H](C)[C@H](O)COCc1ccccc1)OC`, the “lipid storage change, negative = inhibition” value was -0.509% (inactive) and the cell number change was 11.5%.

For the molecule `CCCCCCn1c(=O)c(C(=O)N/N=C/c2cccc(F)c2)c(O)c2ccccc21`, the “lipid storage change, negative = inhibition” value was -4% (inactive) and the cell number change was found to be 5.21%.

On to `Cc1cc(SC(C)C(=O)Nc2c(C)n(C)n(-c3ccccc3)c2=O)nc2ccccc12` (stereo unspecified), for which the “lipid storage change, negative = inhibition” value is -14.6% (inactive) and the cell number change worked out at -14.4%.

As for `CN(C)CCCN(C(=O)c1ccc(S(=O)(=O)N2CCOCC2)cc1)c1nc2ccc(F)cc2s1`, the “lipid storage change, negative = inhibition” value was -8.58% (inactive) and the cell number change was 15.4%.

`CCC(C)(C)n1nnnc1C(c1cccc(C#N)c1)N1CCN(c2cccc(C)c2C)CC1` (stereo unspecified): the “lipid storage change, negative = inhibition” value was -4.77% (inactive) and the cell number change was determined as 0.845%.

In the case of `O=C(NC1CCCCC1)C1CCN(C(=O)c2ccccc2Cl)CC1`, the “lipid storage change, negative = inhibition” value was -5% (inactive) and the cell number change was determined as -4.35%.

Consider `COC(=O)C1=C(C)NC(=O)/C1=C\c1ccc2c(c1)OCO2`, for which the “lipid storage change, negative = inhibition” value is -12% (inactive) and the cell number change is -20.5%.

As for `CNC(=S)NNC(=O)Cn1ccc(C)n1`, the “lipid storage change, negative = inhibition” value was -2.88% (inactive) and the cell number change worked out at -2.68%.

Turning to `CCOC(=O)c1c(C)[nH]c(NC(=O)Nc2ccc(NC(C)=O)cc2)c1C`, the molecule was called inactive and the cell number change turned out to be 22.7%.

For the molecule `Cc1cccc(NC(=O)CNC(=O)COc2ccc(C(=O)c3ccc(F)cc3)cc2)c1C`, the molecule was called inactive and the cell number change amounted to 8.34%.

As to `CCCC[N+](CC#CCO)(CC#Cc1ccccc1)CCCC`, the “lipid storage change, negative = inhibition” value is 11.3% (inactive) and the cell number change is 24.4%.

As to `CSC1=NC(NCCCO)c2c(sc3c2CC(C)(C)OC3)N1` (stereo unspecified), the “lipid storage change, negative = inhibition” value is 21.6% (inactive) and the cell number change is -5.44%.

`CCOC(=O)c1ccc(NC(=S)NNC(=O)c2cc(-c3cccnc3)nc3ccccc23)cc1`: the “lipid storage change, negative = inhibition” value is -22.8% (inactive) and the cell number change is -10.9%.

On to `CCCc1ccc(OCCNC(=O)C2CCCCC2)cc1`, for which the “lipid storage change, negative = inhibition” value is 10.9% (inactive) and the cell number change is -6.51%.

With `Cc1ccc(Cl)cc1NC(=S)N(CCN(C)C)C(C)c1ccccn1` (stereo unspecified), the “lipid storage change, negative = inhibition” value is 6.34% (inactive) and the cell number change is 25.6%.

Consider `CNC(=O)c1ccccc1S(=O)(=O)c1ccccc1C#N`, for which the “lipid storage change, negative = inhibition” value is 4.63% (inactive) and the cell number change is -5.1%.

Consider `CC1=C(C(=O)OCC2CCCO2)C(c2ccc(Cl)c(Cl)c2)NC(=O)N1` (stereo unspecified), for which the “lipid storage change, negative = inhibition” value was 0.886% (inactive) and the cell number change came out at 6.97%.

For the molecule `O=C(O)c1ccc2nc(-c3ccccc3)c(-c3ccccc3)nc2c1`, the “lipid storage change, negative = inhibition” value was -8.03% (inactive) and the cell number change was -2.52%.

Consider `Cc1ccc(S(=O)(=O)CCN2CCN(c3ccccn3)CC2)cc1`, for which the “lipid storage change, negative = inhibition” value was 11.2% (inactive) and the cell number change is 3.2%.

Turning to `CN(Cc1ccccc1)c1nc2c(c(=O)[nH]c(=O)n2C)n1C`, the “lipid storage change, negative = inhibition” value was 3.79% (inactive) and the cell number change was -14.1%.

As for `C=CCN(C(=O)c1oc2c(Cl)cc(C)cc2c1C)C1CCS(=O)(=O)C1` (stereo unspecified), the Potency is 20.6 µM (active) and the cell number change is 7.31%.

As for `CCOC(=O)C1=C(CS(=O)(=O)c2ccc(Cl)cc2)NC(=O)NC1c1ccc(O)c(OC)c1` (stereo unspecified), the “lipid storage change, negative = inhibition” value was -8.07% (inactive) and the cell number change is 23%.

On to `CCCCCCCCOC(=O)C[N+](C)(C)C/C=C(/C)Cl`, for which the “lipid storage change, negative = inhibition” value was 9.71% (inactive) and the cell number change was 5.17%.

Regarding `O=S(=O)(NCC(c1cccs1)N1CCc2ccccc2C1)c1ccccc1` (stereo unspecified), the cell number change was 2.02% and the lipid storage change, negative = inhibition was -15.3% [at 0.0737 µM] (inactive).

For the molecule `CC1=[N+]([O-])C(C)(C)CC(C)(C)c2ccccc21`, the Potency is 25.9 µM (active) and the cell number change was -21.9%.

For the molecule `CN(C)C(CNC(=O)CN1C(=O)NC2(CCc3ccccc32)C1=O)c1ccco1` (stereo unspecified), the “lipid storage change, negative = inhibition” value was 13% (inactive) and the cell number change worked out at 6.97%.

For the molecule `Cc1ccnc(NC(=O)CCC(=O)N(CC(=O)NC(C)(C)C)Cc2ccc3c(c2)OCO3)c1`, the Potency is 23.1 µM (active) and the cell number change was -17.5%.

For `Cc1c(OC(C)C(=O)NCc2ccccn2)ccc2c3c(c(=O)oc12)CCC3` (stereo unspecified), the Potency was 11.6 µM (active) and the cell number change is -27.2%.

As for `N#C/C(=N\Nc1ccc(F)cc1)C(=N)N1CCCCCC1`, the “lipid storage change, negative = inhibition” value was -5.17% (inactive) and the cell number change was 0.927%.

Consider `CCC(C)NC(=O)CC(NS(=O)(=O)c1ccc(NC(C)=O)cc1)C(C)C` (stereo unspecified), for which the “lipid storage change, negative = inhibition” value was 2.51% (inactive) and the cell number change worked out at 10.4%.

As to `N/C(=N\OC(=O)C12CC3CC(CC(C3)C1)C2)c1ccncc1`, the “lipid storage change, negative = inhibition” value was -5.89% (inactive) and the cell number change was -16.5%.

As to `CC12CCC(=O)C=C1CCC1C2C(=O)CC2(C)C1CCC2(O)C(=O)CO` (stereo unspecified), the Potency is 16.4 µM (active) and the cell number change is -13.5%.

Consider `COc1ccc(C)cc1N1CC(C(=O)Nc2ccccc2N2CCCCC2)CC1=O` (stereo unspecified), for which the Potency was 1.03 µM (active) and the cell number change was 3.68%.

`CSc1ccc(CN(C)C(=O)CSCC(=O)Nc2cc(C)on2)cc1`: the “lipid storage change, negative = inhibition” value is -15.8% (inactive) and the cell number change is 13.3%.

On to `CCOc1ccccc1N=NC1C(=O)N(C(N)=S)N=C1C` (stereo unspecified), for which the “lipid storage change, negative = inhibition” value was -2.42% (inactive) and the cell number change was -0.35%.
